This note sets out measurements from ChEMBL document CHEMBL3988442, “University of Dundee, Small-Polar-MMV Screening Library” (2021).

For part of these data: Potency and affinity values are given separately.

Common to all, as to parameters: scale not given: direction of the effect not stated beside the values
The target in test [1] is Protein translocase subunit SecA (Escherichia coli (strain K12)) (UniProt P10408). Put plainly: Assay to Identify E. coli SecA ATPase Inhibitors. As to conditions: 30 µM. Format: functional.
In test [2] the target is T1, Ubiquitin-activating enzyme e1, putative (Leishmania donovani (strain BPK282A1)) (UniProt E9BSI1).
T1 sequence (whole entry): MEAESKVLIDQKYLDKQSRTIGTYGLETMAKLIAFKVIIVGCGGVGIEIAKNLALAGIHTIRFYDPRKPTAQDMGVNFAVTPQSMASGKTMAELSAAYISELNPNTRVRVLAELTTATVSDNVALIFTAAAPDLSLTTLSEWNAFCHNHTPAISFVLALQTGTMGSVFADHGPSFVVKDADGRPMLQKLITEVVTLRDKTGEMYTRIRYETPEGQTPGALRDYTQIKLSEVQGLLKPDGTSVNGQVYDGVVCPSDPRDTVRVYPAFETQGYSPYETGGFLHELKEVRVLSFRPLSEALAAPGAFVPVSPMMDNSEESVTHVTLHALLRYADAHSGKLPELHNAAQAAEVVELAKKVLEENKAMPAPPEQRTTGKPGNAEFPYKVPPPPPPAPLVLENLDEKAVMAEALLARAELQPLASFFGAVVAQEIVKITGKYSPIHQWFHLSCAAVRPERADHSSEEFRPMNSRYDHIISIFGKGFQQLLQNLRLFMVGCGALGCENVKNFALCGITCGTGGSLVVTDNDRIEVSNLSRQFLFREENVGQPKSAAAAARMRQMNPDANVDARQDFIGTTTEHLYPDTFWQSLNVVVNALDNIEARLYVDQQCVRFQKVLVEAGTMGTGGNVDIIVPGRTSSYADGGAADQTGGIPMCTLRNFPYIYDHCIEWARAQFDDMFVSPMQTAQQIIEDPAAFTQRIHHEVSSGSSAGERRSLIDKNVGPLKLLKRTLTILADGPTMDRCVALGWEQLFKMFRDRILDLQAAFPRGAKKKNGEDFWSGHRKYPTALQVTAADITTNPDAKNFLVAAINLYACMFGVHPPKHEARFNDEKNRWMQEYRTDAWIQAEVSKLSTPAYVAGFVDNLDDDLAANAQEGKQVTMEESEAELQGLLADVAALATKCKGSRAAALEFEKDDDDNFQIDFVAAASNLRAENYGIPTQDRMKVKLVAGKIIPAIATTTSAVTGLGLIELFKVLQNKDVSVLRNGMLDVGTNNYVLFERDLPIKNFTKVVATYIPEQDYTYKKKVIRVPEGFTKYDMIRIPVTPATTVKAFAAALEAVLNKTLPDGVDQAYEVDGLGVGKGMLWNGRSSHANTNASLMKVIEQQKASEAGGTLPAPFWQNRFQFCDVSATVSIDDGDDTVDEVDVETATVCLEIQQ
Put plainly: Leishmania donovani Ubiquitin Activating Enzyme (LdE1). The format is functional. Particulars: 30 µM.

The target of test [3] is Sialic acid-binding Ig-like lectin 9 (Homo sapiens) (UniProt Q9Y336). Kind of test: Hs-Siglec9 ALPHAscreen SOP 20170721. As to conditions: 10 µM. A general note: Bead proximity is the source of the signal in Alpha formats.
The test system of another test is Trypanosoma cruzi. Kind of test: Trypanosoma cruzi phosphomannomutase and mannose-1-phosphate guanylyltransferase assay. Format: functional. Particulars: 10 µM.
The target of test [4] is T2, Arginase-2, mitochondrial (Homo sapiens) (UniProt P78540).
T2 sequence (whole entry): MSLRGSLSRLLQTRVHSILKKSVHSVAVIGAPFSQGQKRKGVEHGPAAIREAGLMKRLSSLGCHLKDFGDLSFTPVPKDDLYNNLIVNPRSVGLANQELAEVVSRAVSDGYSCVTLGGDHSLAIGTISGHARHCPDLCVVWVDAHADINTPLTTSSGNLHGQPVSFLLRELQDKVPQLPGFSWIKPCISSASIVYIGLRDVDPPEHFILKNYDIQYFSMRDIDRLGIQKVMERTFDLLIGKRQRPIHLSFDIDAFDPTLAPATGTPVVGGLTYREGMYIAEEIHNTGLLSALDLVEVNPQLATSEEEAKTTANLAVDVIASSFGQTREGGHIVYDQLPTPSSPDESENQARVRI
Kind of test: in vitro enzyme assay to detect the production of urea directly proportional to the activity of Arginase II. Also: in the data most compounds retested in dose-response had high values. The format is functional. As to conditions: 33.3 µM.

Test [5] deals with T3, Proteasome subunit beta (Trypanosoma cruzi) (UniProt O96673).
T3 sequence (whole entry): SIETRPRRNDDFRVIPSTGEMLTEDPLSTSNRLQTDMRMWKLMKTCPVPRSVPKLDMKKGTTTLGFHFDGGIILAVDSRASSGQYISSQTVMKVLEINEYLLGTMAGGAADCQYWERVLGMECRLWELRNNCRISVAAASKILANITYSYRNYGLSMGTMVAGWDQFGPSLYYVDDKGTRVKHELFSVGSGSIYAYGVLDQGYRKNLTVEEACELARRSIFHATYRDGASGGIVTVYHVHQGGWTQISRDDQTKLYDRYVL
Kind of test: Trypanosoma cruzi proteasome chymotrypsin-like activity (TcProtChymo) assay. Also: in the data most compounds retested in dose-response had high values. Format: functional. As to conditions: 9.37 µM.

For a further test, the species on record is Homo sapiens. Kind of test: To identify inhibition of the IFN signalling (Jak-Stat) pathway via expression of an eGFP reporter gene under the control of an IFN-stimulated response element (ISRE) containing MxA promoter. Format: functional. As to conditions: 30 µM. A general note: Reporter assays use an easily measured gene product as a stand-in for the process of interest.

In test [6] the target is T4, Tyrosyl-tRNA synthetase, putative (Trypanosoma cruzi (strain CL Brener)) (UniProt Q4DSP6).
T4 sequence (whole entry): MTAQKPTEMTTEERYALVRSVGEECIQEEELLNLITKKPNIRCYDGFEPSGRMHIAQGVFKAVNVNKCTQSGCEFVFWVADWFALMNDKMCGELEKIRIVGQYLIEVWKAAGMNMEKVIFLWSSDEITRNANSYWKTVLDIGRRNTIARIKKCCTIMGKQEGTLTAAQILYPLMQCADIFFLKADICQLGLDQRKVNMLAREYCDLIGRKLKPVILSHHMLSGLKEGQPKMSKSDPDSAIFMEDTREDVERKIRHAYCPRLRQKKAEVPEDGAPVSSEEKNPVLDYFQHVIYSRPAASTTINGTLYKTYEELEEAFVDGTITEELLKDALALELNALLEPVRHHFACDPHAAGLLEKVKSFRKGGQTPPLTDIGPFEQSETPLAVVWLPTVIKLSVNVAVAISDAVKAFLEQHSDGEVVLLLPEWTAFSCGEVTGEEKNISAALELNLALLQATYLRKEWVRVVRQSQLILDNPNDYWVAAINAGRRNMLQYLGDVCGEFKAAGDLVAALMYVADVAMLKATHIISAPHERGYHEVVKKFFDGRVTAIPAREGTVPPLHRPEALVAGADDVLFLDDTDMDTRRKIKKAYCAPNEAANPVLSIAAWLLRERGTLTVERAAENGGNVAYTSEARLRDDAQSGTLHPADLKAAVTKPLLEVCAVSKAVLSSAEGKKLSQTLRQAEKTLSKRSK
Put plainly: Trypanosoma cruzi tyrosyl tRNA synthetase (TcYRS) _High Tyrosine SOP. Also: in the data most compounds retested in dose-response had high values. As to conditions: 30 µM. The format is functional.

For test [7], the target named is T4, Tyrosyl-tRNA synthetase, putative (Trypanosoma cruzi (strain CL Brener)). Put plainly: Trypanosoma cruzi tyrosyl tRNA synthetase (TcYRS) SOP. The format is functional. As to conditions: 30 µM.
The target in test [8] is Chromo domain-containing protein 1 (Saccharomyces cerevisiae (strain ATCC 204508 / S288c) (Baker's yeast)) (UniProt P32657). Kind of test: ScCHD-1 Enzyme Inhibition Assay. Also: in the data most compounds retested in dose-response had high values. Format: functional. Particulars: 30 µM.
Chain of Chromo domain-containing protein 1 (Saccharomyces cerevisiae (strain ATCC 204508 / S288c) (Baker's yeast)) (P32657 whole entry, the tested form may be a part): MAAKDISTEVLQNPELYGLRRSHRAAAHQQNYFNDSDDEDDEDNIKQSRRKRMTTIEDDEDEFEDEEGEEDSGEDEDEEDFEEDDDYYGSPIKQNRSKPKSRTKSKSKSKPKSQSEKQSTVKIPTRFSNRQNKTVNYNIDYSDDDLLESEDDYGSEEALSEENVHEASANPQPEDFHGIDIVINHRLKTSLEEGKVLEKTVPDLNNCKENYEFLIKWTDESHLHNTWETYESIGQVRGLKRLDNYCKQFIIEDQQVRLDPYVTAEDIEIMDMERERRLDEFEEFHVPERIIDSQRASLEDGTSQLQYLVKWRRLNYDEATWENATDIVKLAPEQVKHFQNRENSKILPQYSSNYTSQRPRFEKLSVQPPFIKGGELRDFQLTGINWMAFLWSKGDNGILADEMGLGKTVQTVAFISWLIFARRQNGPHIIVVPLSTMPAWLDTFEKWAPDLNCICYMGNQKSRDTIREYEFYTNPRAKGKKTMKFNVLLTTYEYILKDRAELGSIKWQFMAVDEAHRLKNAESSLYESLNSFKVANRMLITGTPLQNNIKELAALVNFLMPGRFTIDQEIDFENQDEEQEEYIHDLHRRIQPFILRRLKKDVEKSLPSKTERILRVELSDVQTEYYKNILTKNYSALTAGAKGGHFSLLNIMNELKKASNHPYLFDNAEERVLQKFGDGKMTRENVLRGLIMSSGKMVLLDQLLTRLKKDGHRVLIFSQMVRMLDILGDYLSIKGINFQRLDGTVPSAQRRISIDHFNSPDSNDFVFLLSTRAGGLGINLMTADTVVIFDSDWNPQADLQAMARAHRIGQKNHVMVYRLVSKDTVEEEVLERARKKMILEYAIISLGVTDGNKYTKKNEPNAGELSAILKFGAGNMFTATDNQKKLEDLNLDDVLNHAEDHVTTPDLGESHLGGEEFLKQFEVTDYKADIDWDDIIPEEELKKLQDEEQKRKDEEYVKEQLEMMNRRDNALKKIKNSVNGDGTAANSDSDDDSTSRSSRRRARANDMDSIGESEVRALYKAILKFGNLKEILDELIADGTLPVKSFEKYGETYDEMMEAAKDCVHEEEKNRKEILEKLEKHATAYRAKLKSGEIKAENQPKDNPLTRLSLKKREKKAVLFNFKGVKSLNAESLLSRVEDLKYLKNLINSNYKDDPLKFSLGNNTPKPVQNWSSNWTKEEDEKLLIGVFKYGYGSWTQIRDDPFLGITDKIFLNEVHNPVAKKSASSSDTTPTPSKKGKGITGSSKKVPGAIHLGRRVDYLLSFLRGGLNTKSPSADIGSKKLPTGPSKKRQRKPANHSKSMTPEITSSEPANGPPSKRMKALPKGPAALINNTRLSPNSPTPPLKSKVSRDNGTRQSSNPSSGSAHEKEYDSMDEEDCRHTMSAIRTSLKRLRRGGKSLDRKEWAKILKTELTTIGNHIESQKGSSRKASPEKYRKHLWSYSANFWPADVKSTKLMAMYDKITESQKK

Chain of Protein translocase subunit SecA (Escherichia coli (strain K12)) (P10408 whole entry): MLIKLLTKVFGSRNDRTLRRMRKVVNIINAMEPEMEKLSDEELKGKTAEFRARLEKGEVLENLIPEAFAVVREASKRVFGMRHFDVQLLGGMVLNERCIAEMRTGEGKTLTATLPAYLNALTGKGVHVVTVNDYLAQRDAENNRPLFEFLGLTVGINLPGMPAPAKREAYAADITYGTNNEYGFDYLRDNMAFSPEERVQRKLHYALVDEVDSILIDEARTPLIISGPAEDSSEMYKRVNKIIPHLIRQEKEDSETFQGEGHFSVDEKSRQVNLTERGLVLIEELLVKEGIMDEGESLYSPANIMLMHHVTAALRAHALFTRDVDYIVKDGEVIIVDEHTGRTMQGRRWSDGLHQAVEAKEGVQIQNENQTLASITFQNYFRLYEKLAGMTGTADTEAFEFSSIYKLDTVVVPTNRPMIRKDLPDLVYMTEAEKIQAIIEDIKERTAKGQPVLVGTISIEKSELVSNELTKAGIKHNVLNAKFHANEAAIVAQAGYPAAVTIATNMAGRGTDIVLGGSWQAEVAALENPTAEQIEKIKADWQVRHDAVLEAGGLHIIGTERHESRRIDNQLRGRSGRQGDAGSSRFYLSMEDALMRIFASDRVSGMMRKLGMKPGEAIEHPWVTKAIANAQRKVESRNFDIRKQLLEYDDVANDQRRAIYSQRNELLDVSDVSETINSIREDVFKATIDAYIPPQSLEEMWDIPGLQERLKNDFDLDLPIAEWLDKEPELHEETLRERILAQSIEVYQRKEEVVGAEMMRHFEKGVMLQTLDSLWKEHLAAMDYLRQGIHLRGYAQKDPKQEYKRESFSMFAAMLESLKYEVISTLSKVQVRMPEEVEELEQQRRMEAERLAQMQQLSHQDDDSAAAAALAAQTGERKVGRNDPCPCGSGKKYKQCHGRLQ
Chain of Sialic acid-binding Ig-like lectin 9 (Homo sapiens) (Q9Y336 whole entry): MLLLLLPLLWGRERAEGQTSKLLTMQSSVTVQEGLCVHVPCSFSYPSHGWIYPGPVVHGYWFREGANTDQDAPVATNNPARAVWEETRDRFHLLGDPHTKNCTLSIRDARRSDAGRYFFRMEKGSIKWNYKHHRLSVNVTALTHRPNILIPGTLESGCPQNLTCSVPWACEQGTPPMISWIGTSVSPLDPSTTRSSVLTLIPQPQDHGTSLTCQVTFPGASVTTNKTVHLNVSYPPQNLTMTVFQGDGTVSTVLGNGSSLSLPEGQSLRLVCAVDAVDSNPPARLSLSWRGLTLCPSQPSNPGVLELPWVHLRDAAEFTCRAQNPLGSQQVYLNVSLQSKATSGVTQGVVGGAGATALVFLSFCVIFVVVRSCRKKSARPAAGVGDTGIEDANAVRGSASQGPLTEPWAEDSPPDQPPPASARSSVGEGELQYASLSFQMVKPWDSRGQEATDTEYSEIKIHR

With `Cc1n[nH]c(=O)c2c(NC(=O)CN3CCC(O)CC3)oc(C)c12`, the Percent Effect in [1] was -1.08%; in test [2], 10.3%; in [3], -12.1%; in the test with Trypanosoma cruzi, -8.17%; in [4] it was 0.41%; in test [5] it was 19.4%. For the same compound, the Percent Effect in the test listed under Homo sapiens was 21.8%; in [6], 4.31%; in test [7], 10.8%; in test [8], -5.11%.

For `Cc1ccc(NC(=O)N2C[C@H]3CC[C@@H]2CN(Cc2cscn2)C3)cc1`, the Percent Effect in test [1] was -8.89%; in [2] it was 2.7%; in [3], 16.7%; with Trypanosoma cruzi, 2.42%; in [4], 5.25%; in test [5], 4.45%. The Percent Effect turned out to be 0.0605% in the test filed under Homo sapiens, 6.92% in test [6], 12.2% in test [7] and 0.126% in [8].

`Cc1cnn(CC2CCCN2CC(=O)Nc2cc(C)nn2C)c1` (stereo not given): the Percent Effect in [1] is -2.33%; in [2], 5.2%; in [3], 5.19%; in the test with Trypanosoma cruzi, 2.8%; in test [4] it was 1.02%; in [5] it was -5.44%. In addition, the Percent Effect is 0.341% in the test filed under Homo sapiens, 4.9% in [6], 16.5% in test [7] and -7.89% in [8].

Consider `CC(C)c1cc(C(=O)N(C)Cc2cccc3ncccc23)n(C)n1`, for which the Percent Effect in [1] is -3.2%; in test [2], 12%; in [3], 13.8%; in the test on Trypanosoma cruzi, 0.986%; in [4], -1.77%; in test [5] it was 13.1%. Besides, the Percent Effect in the test filed under Homo sapiens was 36.7%; in test [6] it was 3.17%; in test [7], 12.5%; in test [8] it was -26%.

On to `CCc1cnc(CN2CCC(N(C)Cc3noc(C4CC4)n3)C2)o1` (stereo not given), for which the Percent Effect is -3.48% in test [1]; 0% in test [2]; -1.21% in test [3]; -2.24% in the test on Trypanosoma cruzi; 4.3% in [4]; 0.175% in [5]. The Percent Effect in the test listed under Homo sapiens is 5.76%; in test [6] it was 0.98%; in [7], -2.35%; in test [8], 0.446%.

Consider `Cc1cccc(CN2C[C@@H]3CN(C(=O)[C@H]4CCCO4)C[C@@H]3C2=O)c1`, for which the Percent Effect in test [1] is -6.54%; in [2], 24.7%; in test [3] it was 2.65%; in the test on Trypanosoma cruzi, 3%; in test [4] it was -2.28%; in [5] it was 16.4%. Also, the Percent Effect in the test filed under Homo sapiens is 5.56%; in test [6] it was 9.66%; in test [7], 20%; in test [8], -6.96%.

On to `CC(C)c1nc(C2CCCN(Cc3nnc(C4CC4)o3)C2)no1` (stereo not given), for which the Percent Effect is 3.18% in [1]; -2.67% in [2]; 5.21% in [3]; 0% in the test with Trypanosoma cruzi; 4.88% in test [4]; 0.933% in test [5]. The Percent Effect in the test listed under Homo sapiens was 4.85%; in test [6], -1.58%; in test [7], -2.56%; in test [8], -1.26%.

For the compound `CN(C)CCN1C(=O)CCC12CCN(C(=O)c1cccnc1)CC2`, the Percent Effect in test [1] was -1.32%; in [2], 3.9%; in test [3] it was -3.7%; with Trypanosoma cruzi it was -0.75%; in test [4] it was 0.457%; in [5], 5.75%. For the same compound, the Percent Effect was 3.46% in the test filed under Homo sapiens, 1.93% in test [6], 2.5% in test [7] and -20.4% in test [8].

For `COc1ccc(OC)c(C2CCN(Cc3nc(C)n4ccccc34)C2)c1` (stereo not given), the Percent Effect in [1] was -4.56%; in [2], -2.7%; in test [3] it was 16.9%; with Trypanosoma cruzi it was 2.81%; in [4] it was 17.1%; in test [5], 17.8%. In addition, the Percent Effect was 17.9% in the test filed under Homo sapiens, 13.3% in test [6], 26.8% in test [7] and -3.48% in test [8].

In the case of `Fc1ccc(CN2CCCC2c2cncc(-n3ccnc3)n2)cc1` (stereo not given), the Percent Effect was -2.01% in test [1]; 9.33% in test [2]; -0.339% in [3]; -0.986% in the test on Trypanosoma cruzi; 0.885% in test [4]; -1.97% in test [5]. Moreover, the Percent Effect in the test listed under Homo sapiens is 3.29%; in test [6], 4.23%; in [7] it was 12.5%; in [8], -24.9%.

On to `CNc1cncc(C2CCCN2C(=O)c2ccc3oc(C)cc3c2)n1` (stereo not given), for which the Percent Effect in test [1] was -2.25%; in [2], 12%; in [3], -1.38%; with Trypanosoma cruzi, 3.35%; in test [4], -1.33%; in test [5], 16.6%. Moreover, the Percent Effect was -2.62% in the test filed under Homo sapiens, 3.17% in [6], 7.5% in test [7] and -26.1% in test [8].

As to `COC(=O)C1CCN(C(=O)c2ccc(N(C)S(C)(=O)=O)c(C)c2)CC1`, the Percent Effect in [1] was -3.72%; in test [2] it was -2.7%; in test [3] it was -4.09%; with Trypanosoma cruzi it was -31.3%; in [4] it was -1.75%; in [5] it was 13.7%. For the same compound, the Percent Effect was -11.3% in the test listed under Homo sapiens, 2.66% in [6], 2.44% in [7] and 3.29% in test [8].
